The supplement of paper PMC10849652
Of roughly 8,800 targets only a part is listed; those with a hit were picked by preference. About 0.5% of all pairs of compound and target were hits. A number with no mark means an inactive call.

Assays:
Experiment in all cases: log2 fold change, soluble protein after heating vs DMSO (PISA); higher = thermal stabilisation; K562 lysate, 10 uM; active = over 0.2 and 3.5 SD of the protein, either way, in both replicates (recomputed)
vemurafenib = compound: CCCS(=O)(=O)Nc1ccc(F)c(C(=O)c2c[nH]c3ncc(-c4ccc(Cl)cc4)cc23)c1F [vemurafenib]
Summary of the method: (§1)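 Values give the log-two fold change in thermal stability against solvent controls, from duplicates. Crude K562 extract at 1 mg/mL protein, made by dounce homogenisation in PBS pH 7.4 with 1 mM MgCl2, was treated with 10 μM compound for 30 min. After 3 min heating across 48°C-58°C, aliquots were pooled, adjusted to 0.5% NP-40 at 4°C and centrifuged at 21,000xg for 90 min. The supernatant was measured by TMTpro 16plex LC-MS/MS with channel sums equalised.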

[1] = compound: CCCS(=O)(=O)Nc1ccc(F)c(C(=O)c2c[nH]c3ncc(Cl)cc23)c1F
Summary of the method: as §1

barasertib = compound: CCN(CCCOc1ccc2c(Nc3cc(CC(=O)Nc4cccc(F)c4)[nH]n3)ncnc2c1)CCOP(=O)(O)O [barasertib]
Summary of the method: as §1

[2] = compound: CC[C@@H]1C(=O)N(C)c2cnc(Nc3ccc(C(=O)NC4CCN(C)CC4)cc3OC)nc2N1C1CCCC1
Summary of the method: as §1

volasertib = compound: CC[C@@H]1C(=O)N(C)c2cnc(Nc3ccc(C(=O)N[C@H]4CC[C@H](N5CCN(CC6CC6)CC5)CC4)cc3OC)nc2N1C(C)C [volasertib]
Summary of the method: as §1

[3] = compound: CCn1c(C(=O)N(C2CC2)C2CC2)cc2c3c(ncn3C)c(Nc3cc(C)n(C)n3)nc21
Summary of the method: as §1

[4] = compound: CCn1cc(-c2ccnc3[nH]c(-c4cccc(CN(C)C)c4)cc23)c(-c2ccc(NC(=O)N(C)C)cc2)n1
Summary of the method: as §1

[5] = compound: CN1CCC(CNc2ccc3ncc(-c4cccc(OC(F)(F)F)c4)n3n2)CC1
Summary of the method: as §1

saracatinib = compound: CN1CCN(CCOc2cc(OC3CCOCC3)c3c(Nc4c(Cl)ccc5c4OCO5)ncnc3c2)CC1 [saracatinib]
Summary of the method: as §1

sotrastaurin = compound: CN1CCN(c2nc(C3=C(c4c[nH]c5ccccc45)C(=O)NC3=O)c3ccccc3n2)CC1 [sotrastaurin]
Summary of the method: as §1

Chain of UniProt Q9NZJ9 (Q9NZJ9 whole entry, looked up): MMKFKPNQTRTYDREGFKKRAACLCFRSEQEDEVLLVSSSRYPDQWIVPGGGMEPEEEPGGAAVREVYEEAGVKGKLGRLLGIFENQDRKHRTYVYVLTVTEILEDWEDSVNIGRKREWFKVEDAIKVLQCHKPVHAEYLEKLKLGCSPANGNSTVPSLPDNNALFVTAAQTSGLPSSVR
Chain of UniProt Q9UBD5 (Q9UBD5 whole entry, looked up): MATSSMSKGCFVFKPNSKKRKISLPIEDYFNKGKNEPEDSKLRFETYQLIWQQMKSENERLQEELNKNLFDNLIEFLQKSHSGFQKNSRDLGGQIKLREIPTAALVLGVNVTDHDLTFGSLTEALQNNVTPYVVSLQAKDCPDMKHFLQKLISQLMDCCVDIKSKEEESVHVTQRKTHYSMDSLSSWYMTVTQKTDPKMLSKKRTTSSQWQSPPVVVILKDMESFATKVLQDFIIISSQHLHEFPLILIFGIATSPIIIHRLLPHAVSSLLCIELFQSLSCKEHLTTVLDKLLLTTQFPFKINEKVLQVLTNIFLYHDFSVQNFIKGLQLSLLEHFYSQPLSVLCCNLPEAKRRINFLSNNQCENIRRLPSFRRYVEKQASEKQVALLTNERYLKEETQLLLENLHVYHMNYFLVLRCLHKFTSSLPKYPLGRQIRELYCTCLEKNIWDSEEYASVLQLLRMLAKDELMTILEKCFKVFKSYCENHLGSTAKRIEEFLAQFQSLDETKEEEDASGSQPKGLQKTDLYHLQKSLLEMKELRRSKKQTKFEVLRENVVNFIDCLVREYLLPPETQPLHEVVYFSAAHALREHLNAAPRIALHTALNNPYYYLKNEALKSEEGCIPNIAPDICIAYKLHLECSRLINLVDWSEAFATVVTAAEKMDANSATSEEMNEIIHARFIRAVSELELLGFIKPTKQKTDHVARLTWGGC
Chain of UniProt Q9BWT3 (Q9BWT3 whole entry, looked up): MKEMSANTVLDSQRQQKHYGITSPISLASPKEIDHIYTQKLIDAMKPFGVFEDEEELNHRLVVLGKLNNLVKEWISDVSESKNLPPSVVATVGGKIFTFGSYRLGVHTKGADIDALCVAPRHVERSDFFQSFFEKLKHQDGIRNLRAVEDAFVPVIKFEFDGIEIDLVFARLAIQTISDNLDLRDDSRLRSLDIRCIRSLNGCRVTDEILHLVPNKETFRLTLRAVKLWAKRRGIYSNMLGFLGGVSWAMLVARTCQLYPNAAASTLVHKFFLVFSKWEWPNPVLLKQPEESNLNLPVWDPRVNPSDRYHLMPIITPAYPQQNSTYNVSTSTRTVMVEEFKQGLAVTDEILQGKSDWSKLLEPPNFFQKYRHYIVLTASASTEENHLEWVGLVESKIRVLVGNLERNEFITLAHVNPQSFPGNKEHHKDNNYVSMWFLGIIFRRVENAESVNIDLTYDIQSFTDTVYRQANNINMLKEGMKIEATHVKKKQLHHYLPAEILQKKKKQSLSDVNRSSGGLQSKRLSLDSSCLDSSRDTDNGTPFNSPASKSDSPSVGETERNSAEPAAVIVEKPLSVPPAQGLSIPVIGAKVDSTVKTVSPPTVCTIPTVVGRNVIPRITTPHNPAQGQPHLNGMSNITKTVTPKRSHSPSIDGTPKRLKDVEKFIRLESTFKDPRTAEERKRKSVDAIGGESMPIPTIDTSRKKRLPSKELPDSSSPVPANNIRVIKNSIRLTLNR
Chain of UniProt P53370 (P53370 whole entry, looked up): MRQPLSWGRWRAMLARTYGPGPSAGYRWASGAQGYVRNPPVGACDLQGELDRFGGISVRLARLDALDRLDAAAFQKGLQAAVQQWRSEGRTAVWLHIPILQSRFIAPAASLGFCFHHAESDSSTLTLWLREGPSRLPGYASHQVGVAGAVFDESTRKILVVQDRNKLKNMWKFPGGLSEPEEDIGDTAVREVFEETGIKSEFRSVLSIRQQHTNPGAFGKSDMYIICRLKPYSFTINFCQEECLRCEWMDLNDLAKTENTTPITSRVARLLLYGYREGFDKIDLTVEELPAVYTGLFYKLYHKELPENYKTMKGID
Chain of UniProt P30419 (P30419 whole entry, looked up): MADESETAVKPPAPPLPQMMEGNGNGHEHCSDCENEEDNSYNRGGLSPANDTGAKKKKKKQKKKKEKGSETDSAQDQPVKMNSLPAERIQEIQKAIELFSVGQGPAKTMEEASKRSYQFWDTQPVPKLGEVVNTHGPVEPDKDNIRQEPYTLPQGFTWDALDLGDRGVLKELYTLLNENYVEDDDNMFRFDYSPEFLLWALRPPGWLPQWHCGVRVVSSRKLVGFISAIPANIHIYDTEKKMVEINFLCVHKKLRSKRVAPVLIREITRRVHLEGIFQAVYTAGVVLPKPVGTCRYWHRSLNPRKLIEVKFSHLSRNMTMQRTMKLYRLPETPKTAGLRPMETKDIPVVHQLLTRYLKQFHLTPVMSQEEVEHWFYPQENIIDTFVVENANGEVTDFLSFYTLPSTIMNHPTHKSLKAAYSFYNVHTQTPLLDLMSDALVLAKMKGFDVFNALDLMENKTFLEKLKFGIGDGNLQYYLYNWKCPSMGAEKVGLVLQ
Chain of UniProt P04181 (P04181 whole entry, looked up): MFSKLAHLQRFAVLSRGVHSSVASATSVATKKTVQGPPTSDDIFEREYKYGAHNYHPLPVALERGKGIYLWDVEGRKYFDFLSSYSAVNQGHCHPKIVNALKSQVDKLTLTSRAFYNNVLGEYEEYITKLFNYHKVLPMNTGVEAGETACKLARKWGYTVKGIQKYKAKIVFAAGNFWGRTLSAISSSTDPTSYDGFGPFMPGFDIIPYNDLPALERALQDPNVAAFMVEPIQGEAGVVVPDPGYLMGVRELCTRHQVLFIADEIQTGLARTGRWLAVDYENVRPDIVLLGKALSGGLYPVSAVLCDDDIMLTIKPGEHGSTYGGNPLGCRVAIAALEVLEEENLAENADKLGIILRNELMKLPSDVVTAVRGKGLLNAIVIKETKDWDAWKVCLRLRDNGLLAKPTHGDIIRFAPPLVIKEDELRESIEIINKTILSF
Chain of UniProt Q96KB5 (Q96KB5 whole entry, looked up): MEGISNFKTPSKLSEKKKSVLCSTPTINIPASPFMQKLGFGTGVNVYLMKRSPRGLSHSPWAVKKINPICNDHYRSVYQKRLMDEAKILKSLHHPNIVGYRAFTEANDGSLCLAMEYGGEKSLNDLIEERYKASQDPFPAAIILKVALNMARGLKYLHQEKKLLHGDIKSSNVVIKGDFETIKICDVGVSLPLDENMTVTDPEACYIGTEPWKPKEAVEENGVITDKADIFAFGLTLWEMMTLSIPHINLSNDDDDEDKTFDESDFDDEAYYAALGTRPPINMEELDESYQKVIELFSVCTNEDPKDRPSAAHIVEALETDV
Chain of UniProt P20585 (P20585 whole entry, looked up): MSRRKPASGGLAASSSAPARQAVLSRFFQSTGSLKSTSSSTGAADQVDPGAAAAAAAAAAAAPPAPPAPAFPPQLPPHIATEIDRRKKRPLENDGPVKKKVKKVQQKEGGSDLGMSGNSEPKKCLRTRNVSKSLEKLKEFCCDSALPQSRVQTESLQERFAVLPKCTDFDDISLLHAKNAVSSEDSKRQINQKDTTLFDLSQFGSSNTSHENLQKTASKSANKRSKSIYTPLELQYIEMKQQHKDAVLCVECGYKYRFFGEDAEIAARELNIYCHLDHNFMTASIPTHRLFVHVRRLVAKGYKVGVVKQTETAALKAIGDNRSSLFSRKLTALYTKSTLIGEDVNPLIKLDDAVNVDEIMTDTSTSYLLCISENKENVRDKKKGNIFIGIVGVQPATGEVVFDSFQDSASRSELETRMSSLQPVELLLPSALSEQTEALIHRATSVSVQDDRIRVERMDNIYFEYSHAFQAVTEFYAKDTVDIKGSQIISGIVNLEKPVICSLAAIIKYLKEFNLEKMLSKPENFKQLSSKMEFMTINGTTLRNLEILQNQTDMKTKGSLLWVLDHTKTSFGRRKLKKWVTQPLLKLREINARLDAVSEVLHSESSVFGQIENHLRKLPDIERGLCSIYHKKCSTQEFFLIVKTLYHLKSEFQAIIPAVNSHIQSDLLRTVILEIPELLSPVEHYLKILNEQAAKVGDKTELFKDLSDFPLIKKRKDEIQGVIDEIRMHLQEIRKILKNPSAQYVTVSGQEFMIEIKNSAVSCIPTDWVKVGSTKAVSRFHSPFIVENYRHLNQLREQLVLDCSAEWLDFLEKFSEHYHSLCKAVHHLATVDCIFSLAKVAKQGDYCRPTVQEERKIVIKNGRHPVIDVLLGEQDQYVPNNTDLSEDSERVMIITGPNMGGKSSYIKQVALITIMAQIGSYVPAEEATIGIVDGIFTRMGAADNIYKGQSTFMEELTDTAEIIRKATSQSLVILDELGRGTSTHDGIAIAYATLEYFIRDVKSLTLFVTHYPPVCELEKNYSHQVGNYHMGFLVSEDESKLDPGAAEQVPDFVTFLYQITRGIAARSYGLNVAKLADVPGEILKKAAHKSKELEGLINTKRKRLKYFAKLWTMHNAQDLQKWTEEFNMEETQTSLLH
Chain of UniProt P49116 (P49116 whole entry, looked up): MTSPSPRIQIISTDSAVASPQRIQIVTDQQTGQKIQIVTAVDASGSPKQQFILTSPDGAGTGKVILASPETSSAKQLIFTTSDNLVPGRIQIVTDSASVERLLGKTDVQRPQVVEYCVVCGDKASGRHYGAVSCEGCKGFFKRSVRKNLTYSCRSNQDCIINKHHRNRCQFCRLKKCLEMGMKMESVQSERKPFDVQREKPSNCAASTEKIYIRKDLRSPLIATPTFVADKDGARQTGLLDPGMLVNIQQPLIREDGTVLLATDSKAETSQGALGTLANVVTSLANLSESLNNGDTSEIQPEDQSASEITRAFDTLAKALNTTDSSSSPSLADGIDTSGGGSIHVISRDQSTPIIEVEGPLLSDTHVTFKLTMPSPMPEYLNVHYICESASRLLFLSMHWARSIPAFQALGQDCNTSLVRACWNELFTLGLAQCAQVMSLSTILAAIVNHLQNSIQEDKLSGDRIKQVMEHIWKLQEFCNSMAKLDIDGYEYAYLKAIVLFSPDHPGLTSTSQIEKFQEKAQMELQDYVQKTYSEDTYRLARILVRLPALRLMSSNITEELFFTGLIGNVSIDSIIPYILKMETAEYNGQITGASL

Target | log2 fold change (vemurafenib) | log2 fold change [1] | log2 fold change (barasertib) | log2 fold change [2] | log2 fold change (volasertib) | log2 fold change [3] | log2 fold change [4] | log2 fold change [5] | log2 fold change (saracatinib) | log2 fold change (sotrastaurin)
ORC2 (UniProt Q13416) | 0.048 | 0.007 | 0.003 | -0.077 | -0.048 | 0.002 | -0.002 | -0.085 | 0.007 | 0.049
OAT (UniProt P04181) | 0.066 | 0.003 | -0.012 | -0.019 | -0.014 | -0.006 | -0.119 | 0.014 | -0.004 | -0.024
NUDT4 isoform 2 (UniProt Q9NZJ9) | 0.009 | 0.021 | -0.05 | 0.013 | 0.005 | -0.018 | -0.068 | 0.058 | 0.076 | 0
MRPS31 (UniProt Q92665) | 0.043 | -0.001 | -0.011 | 0.041 | -0.004 | -0.026 | -0.046 | 0.034 | 0.014 | 0.021
NUMBL (UniProt Q9Y6R0) | -0.06 | 0.014 | -0.005 | -0.009 | -0.037 | 0.189 | 0.032 | -0.011 | 0.052 | -0.278
NCAPH2 (UniProt Q6IBW4) | -0.044 | 0.027 | 0.058 | 0.027 | -0.002 | -0.014 | -0.032 | 0.02 | 0.001 | 0.03
NUP210 (UniProt Q8TEM1) | -0.009 | 0.048 | 0.072 | -0.004 | 0.006 | 0.036 | 0.012 | -0.015 | 0.029 | -0.004
NIFK (UniProt Q9BYG3) | 0.015 | 0.036 | 0.033 | 0.006 | -0.027 | 0.009 | 0.093 | -0.045 | 0.005 | -0.018
ORC5 (UniProt O43913) | -0.059 | -0.001 | -0.052 | -0.156 | -0.023 | 0.013 | -0.038 | 0.01 | -0.001 | 0.024
NUB1 (UniProt Q9Y5A7) | -0.007 | 0.011 | 0.028 | -0.052 | -0.056 | 0 | 0.008 | -0.048 | -0.009 | 0.021
NR2C2 isoform 2 (UniProt P49116) | -0.087 | 0.049 | 0.017 | -0.091 | -0.001 | 0.003 | 0.075 | -0.074 | -0.058 | 0.002
N4BP2 (UniProt Q86UW6) | -0.001 | 0.052 | -0.018 | 0.029 | -0.014 | 0 | -0.336 (active) | 0.029 | 0.018 | 0.05
NBN (UniProt O60934) | 0.011 | 0.011 | 0.037 | -0.028 | -0.019 | -0.003 | 0.043 | -0.058 | 0.025 | 0.001
MSH6 (UniProt P52701) | 0.024 | 0.028 | 0.021 | -0.109 | -0.061 | 0.044 | -0.035 | -0.041 | -0.003 | 0.047
MSH3 (UniProt P20585) | -0.004 | 0.048 | -0.001 | 0.036 | -0.031 | -0.034 | -0.025 | 0.031 | 0.038 | 0.039
NF1 (UniProt P21359) | 0.019 | 0.024 | 0.029 | -0.044 | -0.048 | 0.031 | -0.035 | -0.041 | 0.001 | -0.029
PBK (UniProt Q96KB5) | -0.006 | 0.002 | -0.009 | -0.069 | -0.033 | 0.039 | 0.043 | -0.017 | -0.018 | -0.015

Target | log2 fold change (vemurafenib) | log2 fold change [1] | log2 fold change (barasertib) | log2 fold change [2] | log2 fold change (volasertib) | log2 fold change [3] | log2 fold change [4] | log2 fold change [5] | log2 fold change (saracatinib) | log2 fold change (sotrastaurin)
ORC3 isoform 2 (UniProt Q9UBD5) | 0.016 | -0.008 | 0.022 | -0.036 | -0.059 | -0.006 | -0.063 | -0.018 | -0.001 | 0.027
OPA1 isoform 2 (UniProt O60313) | 0.022 | 0.029 | 0.024 | -0.057 | -0.033 | 0.037 | -0.016 | -0.192 | 0.007 | 0.014
NMT1 (UniProt P30419) | 0.024 | 0.016 | -0.025 | 0.014 | -0.002 | 0.01 | -0.04 | 0.001 | 0.003 | 0.025
NAA16 (UniProt Q6N069) | 0.902 (active) | -0.048 | 0.246 | -0.049 | -0.078 | 0.057 | – | – | -0.012 | –
NTMT1 (UniProt S4R338) | – | 0.043 | – | – | -0.002 | – | – | – | – | –
NUDT6 (UniProt P53370) | 0.022 | – | – | 0.091 | – | -0.085 | – | – | 0.05 | -0.033
PAGE2B (UniProt Q5JRK9) | 0.008 | -0.056 | – | -0.027 | -0.013 | -0.008 | -0.034 | -0.239 | 0.176 | 0.05
NRIP1 (UniProt P48552) | – | 0.024 | 0.076 | – | -0.055 | -0.124 | -0.651 (active) | 0.17 | -0.071 | -0.074
ORC1 (UniProt Q13415) | – | – | – | 0.185 | – | – | – | – | – | –
OSBPL1A (UniProt Q9BXW6) | – | 0.028 | 0.007 | – | 0.019 | – | -0.095 | 0.05 | 0.013 | 0.038
NACC1 (UniProt Q96RE7) | -0.039 | -0.003 | 0.039 | -0.027 | 0.008 | 0.004 | -0.059 | -0.003 | -0.016 | 0.034
MTCH2 (UniProt Q9Y6C9) | 0.013 | 0.008 | -0.02 | 0.021 | 0.05 | -0.012 | -0.155 | 0.014 | -0.011 | 0.022
PAPOLG (UniProt Q9BWT3) | -0.176 | – | – | -0.04 | – | -0.02 | -0.013 | -0.049 | -0.235 | 0.031
NFAT5 isoform 4 (UniProt O94916) | – | – | -0.039 | – | – | – | – | – | – | 0
MXRA7 (UniProt P84157) | -0.134 | 0.094 | – | -0.006 | 0.054 | 0.049 | -0.182 | 0.167 | 0.02 | -0.064
NFATC4 isoform 2 (UniProt Q14934) | 0.081 | -0.013 | 0.059 | -0.05 | -0.004 | – | 0.053 | 0.068 | 0.044 | 0.026
